Bioassay records from PubChem BioAssay.
GPT2 inhibitor – GPT2 alanine aminotransferase inhibition | Q8TD30 | Potency, µM (titrated, usually from 57.7 µM), usual class: inhibitors | Recombinant GPT2, coupled pyruvate oxidase/HRP Amplex Red fluorescence | 100,000 compounds, 0.25% hits; also: nearly all actives have a fitted effect of over 60% in size
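Recombinant GPT2 (10ng/uL) with 250uM a-KG and 2mM L-alanine, 30 min at room temperature, in HEPES pH 7.5 buffer. Pyruvate detected by pyruvate oxidase/HRP/Amplex Red fluorescence after 30 min in the dark; AOA (50uM) as positive control.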
NIH3T3 tox – kills NIH 3T3 cells | NIH 3T3 viability, CellTiter-Glo ATP luminescence, 48-72 h | Potency, µM (doses to about 96.7 µM), usual class: inhibitors | 94,000 compounds, 4.3% hits; also: nearly all actives have a fitted effect of over 55% in size
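Cytotoxicity was measured by CellTiter-Glo ATP luminescence after 48 or 72 h compound exposure at 37 °C. Mouse NIH 3T3 fibroblasts were seeded at 400 cells/well and dosed by 23 nL pin transfer.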
hNpr1 antagonist – antagonists of human natriuretic peptide receptor Npr1 | HEK293 hNpr1 GloSensor cGMP, ANP-stimulated luminescence | Potency, µM (doses to about 46.3 µM), most hits filed as inhibitors | 76,000 compounds, 1.6% hits | AID 1347048; calls by dose curve; also: nearly all actives have a fitted effect of over 60% in size
Target sequence (P16066 whole entry, looked up): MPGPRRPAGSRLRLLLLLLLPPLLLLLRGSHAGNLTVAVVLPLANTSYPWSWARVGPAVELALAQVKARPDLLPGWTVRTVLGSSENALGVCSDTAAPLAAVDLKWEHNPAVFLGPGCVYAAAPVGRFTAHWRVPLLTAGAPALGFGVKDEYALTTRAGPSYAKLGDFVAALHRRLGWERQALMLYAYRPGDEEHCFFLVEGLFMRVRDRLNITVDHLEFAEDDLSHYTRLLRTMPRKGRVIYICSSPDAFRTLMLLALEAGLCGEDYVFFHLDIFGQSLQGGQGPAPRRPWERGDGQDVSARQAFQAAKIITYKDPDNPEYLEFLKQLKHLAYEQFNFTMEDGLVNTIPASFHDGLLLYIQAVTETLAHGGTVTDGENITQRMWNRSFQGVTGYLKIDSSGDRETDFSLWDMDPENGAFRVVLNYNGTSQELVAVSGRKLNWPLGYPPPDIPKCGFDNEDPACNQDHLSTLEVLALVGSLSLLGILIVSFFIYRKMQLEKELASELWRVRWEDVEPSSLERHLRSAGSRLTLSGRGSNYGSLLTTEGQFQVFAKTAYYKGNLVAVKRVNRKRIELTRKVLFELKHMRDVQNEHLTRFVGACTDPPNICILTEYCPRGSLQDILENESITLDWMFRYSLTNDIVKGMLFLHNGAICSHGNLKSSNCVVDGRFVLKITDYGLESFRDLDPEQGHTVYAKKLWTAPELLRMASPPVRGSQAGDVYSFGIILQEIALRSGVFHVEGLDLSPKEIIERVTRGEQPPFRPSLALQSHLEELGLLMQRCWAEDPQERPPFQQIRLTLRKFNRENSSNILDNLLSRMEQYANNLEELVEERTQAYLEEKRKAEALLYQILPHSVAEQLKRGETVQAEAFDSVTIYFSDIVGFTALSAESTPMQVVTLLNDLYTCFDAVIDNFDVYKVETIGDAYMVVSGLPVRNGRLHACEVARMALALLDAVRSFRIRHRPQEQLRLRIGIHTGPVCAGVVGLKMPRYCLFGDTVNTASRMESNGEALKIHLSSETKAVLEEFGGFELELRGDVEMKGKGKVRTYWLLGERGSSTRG
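Compound pre-incubated 30 min at room temperature on GloSensor-loaded HEK293 cells stably carrying hNpr1 and the pGS-40F cGMP biosensor. Stimulation uses hNppA at 0.1 nM final; luminescence is taken at baseline and 20 min post-agonist.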
Luciferase inh – Photinus pyralis luciferase inhibition; Potency, µM (highest dose often 115 µM), usual class: inhibitors; 76,000 compounds, 2.5% hits; purified P. pyralis luciferase, luminescence, biochemical; also: nearly all actives have a fitted effect of over 65% in size
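Purified 10nM P. pyralis luciferase with 10uM D-luciferin and 10uM ATP in 50mM Tris acetate pH 7.5, 10mM Mg acetate, 0.01% Tween-20, 0.05% BSA. qHTS titration; luminescence read by CCD imager.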
HEK293 tox – cytotoxic compounds in HEK 293 cells | 94,000 compounds, 6.6% hits | Potency, µM (top dose mostly 115 µM), hits mostly inhibitors | HEK 293 viability, ATP luminescence (CellTiter-Glo), 48-72 h; also: nearly all actives have a fitted effect of over 60% in size
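Cytotoxicity was scored by loss of ATP-coupled luminescence (CellTiter-Glo) in HEK 293 cells. Compound treatment ran 48 or 72 hr at 37 degree Celsius, 5% CO2, 95% humidity.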
Large screens that a line does not name were inactive. Rows were chosen to be rich in hits. Some 10% of all compounds tested hit in one or more screens of this group. Unless noted, calls follow the shape of the dose curve; as a rule, active = well fitted curve in the direction sought with a large enough effect; inconclusive = small, poorly fitted or top-dose-only effect, or another doubt; inactive = no such curve, though single readings can be large; an effect the other way counts as inactive or inconclusive.

O[C@@H]1C[C@@H](c2nc(-c3ccc4c(c3)OCO4)no2)N(CC2CCCCC2)C1	NIH3T3 tox 89µM, Luciferase inh inconclusive, HEK293 tox 89µM
O[C@@H]1C[C@@H](c2nc(-c3cnccn3)no2)N(Cc2cccs2)C1	none
CCCNC(=O)N1CCC(Cc2ccc(CCNC(C)=O)cc2)CC1	NIH3T3 tox inconclusive, HEK293 tox 45µM (no result: hNpr1 antagonist, Luciferase inh)
CC(=O)N[C@H]1C[C@@H](Cc2cc(CN(C)c3ccccc3)on2)C1(C)C	HEK293 tox 79µM
CC(C)N1C[C@H](O)C[C@H]1c1nnc2n1CCN(C(=O)c1ccccc1)CC2	none
CCC(C)C(=O)N1CCC2(CC1)NCCc1c2[nH]c2ccc(OC)cc12 (stereo not drawn)	HEK293 tox inconclusive
Clc1ccccc1C1(c2ccnc(NCc3ccccc3)n2)CCNCC1	NIH3T3 tox 25µM, hNpr1 antagonist inconclusive, HEK293 tox inconclusive
O=C(c1nc(-c2ccc(Cl)cc2)c2ccccn12)N1CCOCC1	NIH3T3 tox inconclusive, HEK293 tox 112µM
O=C(OCc1ccccc1)N1CCC(Oc2cnc3c(ccn3-c3cncnc3)c2)CC1	NIH3T3 tox inconclusive, hNpr1 antagonist inconclusive, HEK293 tox 79.4µM
CN(C)c1ccc(C(=O)NC2CCN(c3cc(-c4ccc(Cl)cc4)[nH]n3)CC2)cc1	HEK293 tox inconclusive
COC[C@@H]1CN(C(=O)c2ccc(F)c(F)c2)C[C@H]1C(N)=O	none
FC(F)(F)c1ccc2nc([C@H]3CCN(C4CCOCC4)C3)[nH]c2c1	HEK293 tox inconclusive
O=C(Nc1ccc(F)cc1)c1cc(-c2ccc[nH]2)n[nH]1	Luciferase inh 5µM
CCc1ccc(N2CC(c3noc(-c4sccc4C)n3)CC2=O)cc1 (stereo not drawn)	NIH3T3 tox inconclusive, HEK293 tox 79µM
Clc1cccc(-c2cnc([C@@H]3COCCN3Cc3ncc[nH]3)[nH]2)c1	none
Oc1cccc(-c2cc(-c3ccncc3)c3cncn3c2)c1	NIH3T3 tox inconclusive, HEK293 tox inconclusive
Cc1ccc2nc(CO[C@H]3CN(C(=O)C4CC4)C[C@H]3F)[nH]c2c1	GPT2 inhibitor inconclusive, Luciferase inh 28.2µM
O=C(c1ccc(OC2CCN(Cc3c[nH]c4ccccc34)CC2)cc1)N1CCCCC1	NIH3T3 tox inconclusive, HEK293 tox 22µM
CN(C)c1ccc(-c2nnc([C@H]3CCN(CC4CCCCC4)C3)o2)cc1	NIH3T3 tox inconclusive, Luciferase inh inconclusive, HEK293 tox 100µM
C#CCNC(=O)[C@@H]1Cc2cn(Cc3c(C)noc3C)c3cccc(c23)[C@H](CC(C)C)N1	GPT2 inhibitor inconclusive, NIH3T3 tox 50µM, HEK293 tox 40µM
COc1cc(-c2onc(C)c2C(=O)NCCCSC)cc(OC)c1OC	none
Cn1nccc1C(=O)N1CCC(Nc2cccnc2)C1 (stereo not drawn)	none
O=C(c1ccccc1Cl)N1CCC(c2nn(-c3ccccc3)c(=O)[nH]2)CC1	NIH3T3 tox inconclusive, HEK293 tox inconclusive
O=C(NCc1ccc(Cl)cc1)C1CCCN(c2ccnc3ccnn23)C1 (stereo not drawn)	NIH3T3 tox inconclusive, HEK293 tox 50.1µM (no result: hNpr1 antagonist, Luciferase inh)
OCC1CN(C2CCC2)CC12CCN(Cc1cc(F)ccc1F)CC2 (stereo not drawn)	NIH3T3 tox inconclusive, HEK293 tox 40µM
Cc1noc2c(-c3cccnc3NCCCn3ccnc3)cc(-c3ccccc3)nc12	NIH3T3 tox inconclusive, HEK293 tox 71µM
CCOCC1(C)COc2ccc(C(=O)Nc3ccc(OC)nc3)cc2N1 (stereo not drawn)	NIH3T3 tox inconclusive, Luciferase inh inconclusive, HEK293 tox inconclusive
O=C(Cc1ccccn1)N1CCCC(C(=O)N2CCC(c3ccccc3)CC2)C1 (stereo not drawn)	none (no result: hNpr1 antagonist, Luciferase inh)
CC1(C)[C@H](Cc2cc(CC3CCCCC3)on2)C[C@@H]1NC(=O)c1ccco1	GPT2 inhibitor inconclusive, NIH3T3 tox 71µM, hNpr1 antagonist inconclusive, HEK293 tox 25µM
Cc1ccc2nc(CO[C@H]3CN(C(=O)C4CCOCC4)C[C@H]3F)[nH]c2c1	GPT2 inhibitor inconclusive
COc1ccc2[nH]c3c(c2c1)CCNC31CCN(S(=O)(=O)c2cccnc2)CC1	NIH3T3 tox inconclusive, HEK293 tox 25µM
Cc1ccc(Nc2ccnc(N3CC4CCC(C3)N4CC(F)(F)F)n2)cc1	GPT2 inhibitor inconclusive, NIH3T3 tox 28.2µM, HEK293 tox 39.8µM (no result: hNpr1 antagonist, Luciferase inh)
Cc1noc(-c2ccc(OC(F)(F)F)cc2)c1C(=O)NCCC(c1ccccc1)c1ccccc1	GPT2 inhibitor inconclusive, NIH3T3 tox inconclusive, HEK293 tox 35µM
Cc1nn2c(c1-c1ccccc1-c1ccccc1)N(C(=O)Cc1ccccn1)CCC2	HEK293 tox inconclusive
O=C(Cc1ccccc1)NCC1CN(C(=O)Cc2cccc(C(F)(F)F)c2)CC12CN(c1ccccc1)C2 (stereo not drawn)	NIH3T3 tox inconclusive, HEK293 tox inconclusive
Cc1ccc(NC(=O)c2cc(-c3ccc[nH]3)n[nH]2)cc1F	NIH3T3 tox inconclusive, Luciferase inh 8.9µM, HEK293 tox inconclusive
Cc1noc2c(NC3CCN(C)CC3)cc(-c3cccnc3)nc12	NIH3T3 tox inconclusive, HEK293 tox inconclusive
CN(Cc1ccc(-n2cccn2)cc1)C(=O)c1ccccc1C1CCNC1 (stereo not drawn)	none
Cc1n[nH]c(C)c1Cc1ccc(C(=O)NCC2Cn3cccc3CN2C)o1 (stereo not drawn)	none
O=C(c1ccncc1)N1CCC2(CC1)NCCc1c2[nH]c2ccccc12	none
COc1ccc(S(=O)(=O)N[C@H]2[C@H](O)[C@H](O)C[C@@H]2c2ccccc2C)cc1	none
O=C1c2cnc(-c3ccc(Oc4ccccc4)cc3)nc2OCCN1CC1CC1	NIH3T3 tox 28µM, hNpr1 antagonist 7.1µM, Luciferase inh inconclusive, HEK293 tox inconclusive
COC(=O)C1=C(C)N=C2SC=C(CC(=O)NCCc3ccccc3)N2C1c1cccc(OC)c1 (stereo not drawn)	NIH3T3 tox inconclusive, HEK293 tox 45µM
COc1cccc(-c2cc3c(=O)n(CCNC(=O)c4cc(F)cc(F)c4)ccn3n2)c1	NIH3T3 tox inconclusive, HEK293 tox inconclusive
COc1ccc(-c2cc(C(=O)NCc3cccc(OC)c3)c3cnn(C)c3n2)cc1	NIH3T3 tox inconclusive, HEK293 tox inconclusive (no result: hNpr1 antagonist, Luciferase inh)
CCC1=C(C(=O)OC)C(c2ccccc2OC)N2C(CC(=O)NCC3CC3)=CSC2=N1 (stereo not drawn)	HEK293 tox inconclusive
Cc1ccc(CN2CCC3(CCNCC3)C2)c(Cl)c1Cl	NIH3T3 tox inconclusive, HEK293 tox inconclusive
COc1ccccc1C(=O)N1CCC(N2C(=O)c3c(c(C)nn3-c3ccccc3)C2C)C1 (stereo not drawn)	NIH3T3 tox inconclusive, HEK293 tox 45µM (no result: GPT2 inhibitor, hNpr1 antagonist, Luciferase inh)
